Several values for one entry are separate records, joined by “and”; a condition that tells them apart may be missing. Equal entries are not always repeated. The campaign covered roughly 310,000 compounds. About 1,500 (0.48%) were called active. For the sample, actives were picked, then their nearest neighbours and some compounds at random. A number with no mark means an inactive call.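 The calls were made as follows: active = binding more than 3 SD below its plate's average and above zero; inconclusive = below that plate limit but binding exactly zero; inactive = the rest.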
Each compound was assayed against Desmoglein-3 (Homo sapiens) (UniProt P32926) (assay: blockers of anti-DSG3 scFv binding – biochemical, bead-based, flow cytometry, scFv-GFP, primary screen (AID 588358;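 also: hits lower antibody fragment binding to DSG3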)). Conditions: DSG3-coupled beads, at 10 µM, hits give low values.
Chain of Desmoglein-3 (Homo sapiens) (P32926 whole entry, looked up, the tested form may be a part): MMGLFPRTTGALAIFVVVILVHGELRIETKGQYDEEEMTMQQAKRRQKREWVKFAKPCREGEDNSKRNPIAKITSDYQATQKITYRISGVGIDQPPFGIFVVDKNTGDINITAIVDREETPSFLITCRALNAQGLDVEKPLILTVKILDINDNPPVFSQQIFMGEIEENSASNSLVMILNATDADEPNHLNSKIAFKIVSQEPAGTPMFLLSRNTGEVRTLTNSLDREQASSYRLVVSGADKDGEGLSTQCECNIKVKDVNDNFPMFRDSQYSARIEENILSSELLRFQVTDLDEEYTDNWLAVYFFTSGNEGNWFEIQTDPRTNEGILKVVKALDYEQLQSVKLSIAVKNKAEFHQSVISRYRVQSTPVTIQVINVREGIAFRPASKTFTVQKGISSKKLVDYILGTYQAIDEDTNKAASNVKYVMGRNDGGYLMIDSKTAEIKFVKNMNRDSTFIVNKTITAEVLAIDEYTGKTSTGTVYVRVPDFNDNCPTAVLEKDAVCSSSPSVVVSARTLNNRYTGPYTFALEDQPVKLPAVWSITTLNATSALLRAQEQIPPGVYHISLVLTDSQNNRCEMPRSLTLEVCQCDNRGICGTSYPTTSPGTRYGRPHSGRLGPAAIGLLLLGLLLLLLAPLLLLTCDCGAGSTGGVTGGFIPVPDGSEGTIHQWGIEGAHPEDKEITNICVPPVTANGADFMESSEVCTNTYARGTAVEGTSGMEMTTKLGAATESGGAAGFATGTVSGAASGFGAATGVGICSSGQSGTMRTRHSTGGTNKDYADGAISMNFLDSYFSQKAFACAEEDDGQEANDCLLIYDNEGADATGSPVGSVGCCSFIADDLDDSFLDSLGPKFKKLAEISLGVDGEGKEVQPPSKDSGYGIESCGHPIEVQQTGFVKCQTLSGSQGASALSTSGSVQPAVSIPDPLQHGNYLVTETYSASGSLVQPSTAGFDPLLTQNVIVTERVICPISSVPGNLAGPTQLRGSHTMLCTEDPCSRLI

In order of rising binding (percent of control):
1. C=CC1=C(C(=O)O)N2C(=O)[C@@H](NC(=O)/C(=N/OCC(=O)O)c3csc(N)n3)[C@H]2SC1  68.8%
2. COc1cc(/C=N\NC(=O)c2nonc2N)c(OC)cc1Br  89.4%
3. Cc1ccc(C(=O)NC(C)C(c2cccs2)N2CCOCC2)cc1C (stereo not drawn)  92.7%
4. c1ccc(-c2cc(-c3ccccc3)[nH]n2)cc1  95%
5. CCc1c(N=O)c(-c2ccccc2)n(O)[n+]1[O-]  95.9%
6. CCOC(=O)c1cc(-c2sc(NC(=O)c3ccccc3)nc2C)n(CCO)n1  96.7%
7. CCOc1cc(N2CCOCC2)c(OCC)cc1NC(=O)COc1cccc(Cl)c1  96.8%
8. CCN(CC)C(=O)C(C)N1c2cccc3cccc(c23)S1(=O)=O (stereo not drawn)  98.7%
9. O=C(NCCS(=O)(=O)N1CCN(c2ccccc2)CC1)c1cc(=O)c2ccccc2o1  99.7%
10. COc1cccc(NC(=O)Nc2ccc(F)cc2)c1  99.8%
11. O=S(=O)(c1cccc(C(F)(F)F)c1)N1c2ccccc2-n2cccc2C1c1cccnc1 (stereo not drawn)  99.9%
12. Cc1ccccc1OS(=O)(=O)c1cccc([N+](=O)[O-])c1  100%
13. Cc1ccc(-c2ccc(/C=N/NC(=O)CN3CCOCC3)o2)cc1[N+](=O)[O-]  101%
14. CCCCCC(=O)N1C[C@H](O)[C@@H](n2cc(COC(=O)c3ccccc3)nn2)C[C@@H]1c1ccc(C)cc1  102%
15. CCOc1cc(N2CCOCC2)c(OCC)cc1NC(=O)C1=NN(c2cccc(C)c2)C(=O)CC1  102%
16. C[C@@H]1CN([C@@H](C)CO)C(=O)CCCn2nncc2CO[C@H]1CN(C)Cc1ccc(C(F)(F)F)cc1  103%
17. COCOCCn1cc(CN2CCS(=O)(=O)N(Cc3ccc(-c4ccc(OC)cc4)cc3)C(CC(C)C)C2=O)nn1 (stereo not drawn)  103%
18. Cc1cnc(C(=O)OCC(=O)NCCCc2ccccc2)cn1  104%
19. Fc1ccccc1/C=N/n1c(-c2cccnc2)n[nH]c1=S  104%
20. O=C(CCCN1C(=O)C(c2ccccc2)Oc2cccnc21)Nc1ccccc1Br (stereo not drawn)  105%
21. Cc1cc(C)c2cc(C#N)c(N3CCNCC3)nc2c1  105%
22. Cc1ccc(Cc2c(-c3ccccc3)nc3ccc(Cl)cn23)cc1  105%
23. CN(CCOc1ccccc1)C(=O)c1cc(-c2ccco2)nc2ccccc12  105%
24. O=C(OCc1cn([C@H]2C[C@H](c3ccccc3)N(C(=O)c3cccs3)C[C@@H]2O)nn1)c1ccccc1  106%
25. CCC(Oc1ccccc1)C(=O)OCC(=O)Nc1c(C)nn(-c2ccccc2)c1C (stereo not drawn)  106%
26. CC(OC(=O)c1cccc(S(=O)(=O)N2CCOCC2)c1)C(=O)NCC1CCCCC1 (stereo not drawn)  106%
27. CCc1noc(C)c1C(=O)OCC(=O)c1ccc(NC(=O)CC(C)C)cc1  106%
28. O=C(NCCOc1ccccc1)N1[C@H]2CC[C@@H]1C=C(c1ccc(F)cc1OCc1ccccc1)C2  107%
29. Cc1ccc2[nH]c3c(=O)n(Cc4ccccn4)cnc3c2c1  108%
30. CN(C(=O)COC(=O)c1nc(Cl)ccc1Cl)C1CCS(=O)(=O)C1 (stereo not drawn)  109%
31. C#CCOc1ccc(/C=C2/C(=O)ON=C2C)cc1OCC  111%
32. COc1ccc2c(c1)c1ncn(Cc3ccccn3)c(=O)c1n2C  112%
33. Cc1cnc(C(=O)OCC(=O)Nc2ccc(Cl)cc2Cl)cn1  113%
34. COc1cc(/C=C2/C(=O)NN(c3cccc(Cl)c3)C2=O)cc(Br)c1O  233%

In the case of `CO/N=C(\C(=O)N[C@@H]1C(=O)N2C(C(=O)O)=C(COC(C)=O)CS[C@H]12)c1csc(N)n1` (stereo in doubt), the binding (percent of control) was 100% and 106%.
With `C=CC1=C(C(=O)O)N2C(=O)[C@@H](NC(=O)/C(=N\OCC(=O)O)c3csc(N)n3)[C@H]2SC1` the binding (percent of control) was 71% (active).
For `O=c1c2[nH]c3ccc(Cl)cc3c2ncn1Cc1ccccn1`, the binding (percent of control) was 51% (active).
In the case of `C#CCOc1ccc(/C=C2/C(=O)NN(c3ccccc3)C2=O)cc1OC`, the binding (percent of control) was 81.6% (active).
With `CCOc1cc(N2CCOCC2)c(OCC)cc1NC(=O)c1ccc(C)s1` the binding (percent of control) was 72.7% (active).
In the case of `Cc1cc(C)c([N+](=O)[O-])cc1-c1ccc(/C=N/NC(=O)c2nonc2N)o1`, the binding (percent of control) was 87.1% (active).
For `Cc1cnc(C(=O)Oc2cccc(Cl)c2Cl)cn1`, the binding (percent of control) was -19.6% (active).
In the case of `CN(C(=O)COC(=O)c1cc(-c2ccco2)nc2ccccc12)C1CCS(=O)(=O)C1` (stereo not drawn), the binding (percent of control) was 59.4% (active).
For `S=c1[nH]nc(-c2cc(-c3ccccc3)n[nH]2)n1/N=C/c1c2ccccc2cc2ccccc12`, the binding (percent of control) was 82.6% (active).
